From PubChem BioAssay (NCATS) come the findings set out here.

Where “and” joins values, the source holds several entries; their conditions need not be identical. Equal entries are not always repeated. Inconclusive results are not listed. A number with no mark means an inactive call. Calls of active or inactive are those of the source. Unless noted, the call rests on the fitted dose curve; in most records, active means well fitted curve in the direction sought with a large enough effect; inconclusive means small, poorly fitted or top-dose-only effect, or another doubt; inactive means no such curve, though single readings can be large; an effect the other way counts as inactive or inconclusive.

For assay [1], the target named is Cellular tumor antigen p53 (Homo sapiens) (UniProt P04637). In words: Primary qHTS for small molecule compounds that upregulate eGFP-tagged delta133p53alpha (in N-terminal) cells. (AID 2060322).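 Further: cells pre-induced with doxycycline then dosed without doxycycline; series mostly up to about 56 µM; 0% = DMSO vehicle and 100% = reference activator; nearly all actives have a fitted effect of over 75% in size.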 Conditions: NCI-H358 eGFP-delta133p53alpha fluorescence, 24 h; activation: active compounds read high. In outline: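 NCI-H358 cells pre-induced 24 h with 10 ng/ml doxycycline for eGFP-delta133p53alpha, plated dox-free and exposed 24 h at 37C to titrated compounds. Fixed, Hoechst-stained; gated GFP peak intensity by laser scanning cytometry, normalized to DMSO (0%) and 57.5 uM 5-azacytidine (100%).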
On the technique in general: In qHTS, concentration-response curves come from the screen itself.

Assay [2] shares this target. In words: Primary qHTS for small molecule compounds that upregulate eGFP-tagged delta133p53alpha (in C-terminal) cells. (AID 2060324). Further: potency means the concentration at half of the fitted maximal effect. The method in brief: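 Concentration-response screen: compounds titrated onto pre-induced NCI-H358 D133p53a-eGFP cells, incubated one day, fixed with 3.5% PFA. Per-cell GFP peak intensity was gated, then normalized against intraplate controls.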

Assay [3] deals with Aldehyde dehydrogenase, mitochondrial (Homo sapiens) (UniProt P05091). In words: qHTS for Inhibitors of the Aldehyde Dehydrogenase Family (ALDH2) Validation screens (AID 2061302; active means well fitted inhibition curve with a large enough effect; title and protocol of this record describe different tests;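 further: plate controls were DMSO vehicle for no effect and maximal DPI positive control response for full effect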).
The target in assay [4] is Retinaldehyde dehydrogenase 3 (Homo sapiens) (UniProt P47895). In words: qHTS for Inhibitors of the Aldehyde Dehydrogenase Family (ALDH1A3) Validation screen (AID 2061312). Further: on the % scale 0 is the no-effect control and ±100 the full control effect; nearly all actives have a fitted effect of over 45% in size.

Chain of Cellular tumor antigen p53 (Homo sapiens) (P04637 whole entry, looked up): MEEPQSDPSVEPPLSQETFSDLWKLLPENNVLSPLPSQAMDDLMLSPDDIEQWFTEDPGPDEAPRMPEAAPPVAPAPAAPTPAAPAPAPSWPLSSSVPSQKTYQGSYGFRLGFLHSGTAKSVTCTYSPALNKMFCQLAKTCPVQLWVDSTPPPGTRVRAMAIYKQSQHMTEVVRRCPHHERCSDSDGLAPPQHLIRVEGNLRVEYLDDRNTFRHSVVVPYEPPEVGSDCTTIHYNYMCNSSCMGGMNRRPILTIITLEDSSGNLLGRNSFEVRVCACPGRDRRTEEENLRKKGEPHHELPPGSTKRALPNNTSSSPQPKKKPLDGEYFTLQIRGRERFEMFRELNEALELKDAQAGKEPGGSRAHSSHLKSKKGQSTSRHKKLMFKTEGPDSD

`CC[C@H](NC(=O)c1c(C)c(-c2ccccc2)nc2ccccc12)c1ccccc1`: the activation in assay [1] is -16.3%. The Potency entry in assay [2], in assay [3] and in assay [4] was “inactive” throughout.
In the case of `Fc1cccc(/C=N/N=C/c2cccc(F)c2)c1`, in assay [1], the activation was -12.5%. The Potency result in assay [2], in assay [3] and in assay [4] was “inactive” in each case.
With `N#CC(C#N)=C(N)/C(C#N)=C/c1ccc(O)cc1`, the activation in assay [1] is -15.2%. For the same compound, the Potency entry in assay [2], in assay [3] and in assay [4] was “inactive” in each case.
Turning to `COc1ccc(/C=C2\COc3ccc(C)cc3C2=O)cc1O`, the activation in assay [1] is -71.5%. Besides, in assay [2], the Potency was 13.5 µM (active). The Potency result in assay [3] and in assay [4] was “inactive” throughout.
`Cc1ccc([N+](=O)[O-])cc1S(=O)(=O)N(C)C`: the activation in assay [1] was -2.98%. The Potency entry in assay [2], in assay [3] and in assay [4] was “inactive” throughout.
For the compound `CCCCC1C(=O)N(c2ccccc2)N(c2ccccc2)C1=O`, the activation in assay [1] was 10% and 16.7%. The Potency result in assay [2], in assay [3] and in assay [4] was “inactive” in each case.
Turning to `CN1CCCC1CCOC(C)(c1ccccc1)c1ccc(Cl)cc1` (stereo not given), in assay [1], the activation was -26.8%. Also, the Potency entry in assay [2], in assay [3] and in assay [4] was “inactive” in each case.
`Cc1ccccc1C(OCCN(C)C)c1ccccc1` (stereo not given): the activation in assay [1] is 0.562% and -27.9%. Moreover, the Potency result in assay [2], in assay [3] and in assay [4] was “inactive” each time.
Regarding `C[C@]12CC[C@@H]3c4ccc(O)cc4C[C@@H](CCCCCCCCCS(=O)CCCC(F)(F)C(F)(F)F)[C@H]3[C@@H]1CC[C@@H]2O` (stereo not given in full), the activation in assay [1] is 5.86% and -66.3%. Also, the Potency result in assay [2], in assay [3] and in assay [4] was “inactive” each time.
Regarding `N[C@@H](CCC(=O)N[C@H](CSN=O)C(=O)NCC(=O)O)C(=O)O`, the activation in assay [1] is -28.5%. For the same compound, the Potency entry in assay [2], in assay [3] and in assay [4] was “inactive” each time.
